PubChem BioAssay AID2710 (National Center for Advancing Translational Sciences (NCATS), 2010)
Calls of active or inactive are those of the source.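 Rule for the calls: active = compounds whose dose response marks them as Clk4 kinase inhibitors with a measurable half-maximal potency; inactive = the rest.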

Target: Dual specificity protein kinase CLK4 (Homo sapiens) (UniProt Q9HAZ1)
Assay: Kinase Inhibition Profile Study on Inhibitors of CDC-like Kinase 4
Conditions: Reaction Biology radiometric kinase assay, 10 uM ATP
Source text: NIH Molecular Libraries Probe Production Centers Network [MLPCN] NIH Chemical Genomics Center [NCGC] MLSCN Grant: 1R03MH084827-01 Assay Submitter (PI): Tom Misteli NCGC Assay Overview: Alternative splicing of pre-mRNAs plays a major role in the regulation of eukaryotic gene expression. Alternative splicing is now thought to be one of the primary reasons for the complexity of higher organisms leading to an average of three protein isoforms per gene. Aberrant splicing can lead to a number of diseases and is known to play a role in rare genetic diseases such as progeria syndrome. Hutchinson-Gilford Progeria Syndrome (HGPS) is a pediatric premature aging disease caused by a spontaneous mutation in the lamin A/C (LMNA) gene due to a single point mutation in the lamin A gene effecting 1 in 4 million people. To identify both specific splicing modulators of the lamin A gene as well as general splicing modulators, a cell-based HTS assay was developed using a minigene reporter system (AIDs, 1459 & 1487). […] The Clk family is part of the CMGC group of protein kinases which includes Dyrks and are essential kinases found in all eukaryotes. Clks have been implicated to play a role in the regulation of alternative splicing; while Dyrks, in particular over expression of Dyrk1A, has been linked to diseases as Down syndrome and Alzheimer disease. This AID summarizes the characterization of lead Clk4 inhibitors in a panel of these related kinases: Clk1, 2 & 3, DYRK1/DYRK1A, and DYRK1B. Potency against Clk4 was also confirmed in the panel.
All kinase reactions were performed using 10 uM ATP in the assay. 100% activity was taken from kinase reactions with DMSO alone (the vehicle used for compound stock solutions).

Dual specificity protein kinase CLK4 (Homo sapiens), sequence (Q9HAZ1 whole entry, looked up): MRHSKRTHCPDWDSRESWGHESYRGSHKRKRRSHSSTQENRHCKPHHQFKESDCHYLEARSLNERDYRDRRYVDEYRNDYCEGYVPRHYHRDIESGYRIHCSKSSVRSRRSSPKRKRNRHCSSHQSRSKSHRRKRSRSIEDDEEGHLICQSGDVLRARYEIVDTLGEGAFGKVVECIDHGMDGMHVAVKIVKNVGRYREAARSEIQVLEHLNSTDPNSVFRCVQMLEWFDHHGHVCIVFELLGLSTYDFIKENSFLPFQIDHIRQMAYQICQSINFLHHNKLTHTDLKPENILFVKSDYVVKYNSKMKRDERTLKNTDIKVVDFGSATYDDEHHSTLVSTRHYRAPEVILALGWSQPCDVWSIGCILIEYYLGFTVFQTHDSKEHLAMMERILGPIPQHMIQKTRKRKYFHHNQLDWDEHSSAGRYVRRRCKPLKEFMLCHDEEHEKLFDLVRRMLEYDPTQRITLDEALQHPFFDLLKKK

Potency, active:
c1nc(NCC2CCOC2)c2cc(-c3ccc4c(c3)OCO4)ccc2n1 (stereo unspecified) 0.029 µM
c1csc(CNc2ncnc3ccc(-c4ccc5c(c4)OCO5)cc23)c1 0.039 µM
c1nc(NCCc2cnc[nH]2)c2cc(-c3ccoc3)ccc2n1 0.84 µM
CN(Cc1ncc[nH]1)c1ncnc2ccc(-c3ccc4c(c3)OCO4)cc12 0.12 µM
c1csc(CNc2ncnc3ccc(-c4ccoc4)cc23)c1 0.249 µM
c1coc(-c2ccc3ncnc(NCc4cccs4)c3c2)c1 1.09 µM
CCOC(=O)c1ccc(-c2ccc3ncnc(NCc4csc(C)n4)c3c2)o1 0.81 µM
COc1cccc(-c2ccc3ncnc(NCc4cccs4)c3c2)c1 1.05 µM
Cc1ccc(CNc2ncnc3ccc(-c4ccoc4C)cc23)o1 0.49 µM
OCc1ccc(-c2ccc3ncnc(NCCc4cnc[nH]4)c3c2)o1 1.29 µM
Cc1nc(CNc2ncnc3ccc(-c4ccoc4)cc23)cs1 0.34 µM
CC(C)(C)CNc1ncnc2ccc(-c3ccc4c(c3)OCO4)cc12 0.07 µM
Cc1occc1-c1ccc2ncnc(NCCc3cnc[nH]3)c2c1 0.74 µM
CCOC(=O)c1ccc(-c2ccc3ncnc(NCc4ccc(C)o4)c3c2)o1 0.23 µM
c1nc(NCC2CCCC2)c2cc(-c3ccc4c(c3)OCO4)ccc2n1 0.09 µM
Cc1nc(CN(C)c2ncnc3ccc(-c4ccc5c(c4)OCO5)cc23)cs1 0.011 µM
CCOC(=O)c1ccc(-c2ccc3ncnc(NCc4ncc[nH]4)c3c2)o1 0.79 µM
Cc1nc(CNc2ncnc3ccc(-c4ccc5c(c4)OCO5)cc23)cs1 0.04 µM
CCOC(=O)c1ccc(-c2ccc3ncnc(NCCc4cnc[nH]4)c3c2)o1 0.25 µM
Cc1nc(CNc2ncnc3ccc(-c4ccoc4C)cc23)cs1 0.85 µM
O=C(O)c1ccc(-c2ccc3ncnc(NCCc4cnc[nH]4)c3c2)o1 0.94 µM
